Screening data (PubChem)
PTPN22 inh 2 = PTPN22 phosphatase inhibitors, primary screen, biochemical, DiFMUP fluorescence, 2 µM; recombinant LYP catalytic domain; inhibition, % at 2 µM; 0.21% of 96,000 active; AID 640, 2007;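 active = inhibition at 2 µM at or above a set limit, the screen mean plus 3 SD, cut at about 24% in these data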
PLK1 PBD inh = Plk1 polo box domain binding inhibitors, primary screen, biochemical, fluorescence polarization; AID 693, 2007; 0.13% of 97,000 active; Plk1 PBD phosphopeptide binding; inhibition, %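 (tested at about 20 µM)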; in the data active = inhibition above about 34%, passing the limit was not always enough
Target sequence (P53350 whole entry, looked up, the tested form may be a part): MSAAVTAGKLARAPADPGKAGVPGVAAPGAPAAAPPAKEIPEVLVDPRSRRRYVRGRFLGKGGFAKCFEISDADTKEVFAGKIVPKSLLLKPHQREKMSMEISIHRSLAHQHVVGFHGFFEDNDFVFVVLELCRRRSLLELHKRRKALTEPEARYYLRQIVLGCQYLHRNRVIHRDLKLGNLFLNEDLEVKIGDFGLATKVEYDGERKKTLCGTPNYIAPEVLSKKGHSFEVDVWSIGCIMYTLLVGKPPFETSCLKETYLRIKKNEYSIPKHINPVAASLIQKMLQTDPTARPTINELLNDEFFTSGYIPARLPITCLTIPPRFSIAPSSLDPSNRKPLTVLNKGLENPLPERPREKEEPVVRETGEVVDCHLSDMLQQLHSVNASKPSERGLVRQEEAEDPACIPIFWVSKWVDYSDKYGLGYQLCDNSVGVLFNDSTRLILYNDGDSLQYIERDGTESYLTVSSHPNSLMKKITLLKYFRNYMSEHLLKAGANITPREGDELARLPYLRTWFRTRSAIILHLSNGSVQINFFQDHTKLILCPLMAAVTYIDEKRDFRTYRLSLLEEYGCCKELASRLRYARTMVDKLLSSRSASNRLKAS
PLK1 inh = human PLK1 kinase inhibitors, primary screen, biochemical, TR-FRET; inhibition, % at 10 µM; Serine/threonine-protein kinase PLK1 (Homo sapiens), P53350; AID 619, 2007; 0.53% of 97,000 active; recombinant PLK1 kinase, TR-FRET peptide phosphorylation;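 active = inhibition of 50% or more in the single-concentration screen; inactive = inhibition below 50%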
PTPN22 act = LYP phosphatase activators, primary screen, biochemical, DiFMUP fluorescence, 2 µM. Tyrosine-protein phosphatase non-receptor type 22 (Homo sapiens), Q9Y2R2. recombinant LYP; 0 = plate median, 100 = signal doubled. activation, % at 2 µM. 0.11% of 96,000 active;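 active = activation at 2 µM above a set limit, the mean plus 5 SD, cut at about 37% in these data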
A number is an active result; i = inactive; nt = no result given. The list is not random: actives were taken first. Their share in the collection is about 0.93%.

SMILES | PTPN22 inh 2 | PLK1 PBD inh | PLK1 inh | PTPN22 act
CCOc1ccc(N2C(=O)CS/C2=C(\C(Cl)=C(Cl)Cl)[N+](=O)[O-])cc1 | 26 | i | i | i
Cc1c2cc(O)c(=O)cc-2oc2cc(O)c(O)cc12 | 94 | 130 | i | i
CCc1ccccc1N1CC23C=CC(O2)C(C(=O)OC)C3C1=O (centres undefined) | nt | i | 57 | nt
CCCCCc1c(O)nc(SCC(=O)O)[nH]c1=O | i | i | i | i
Cc1ccc(C(=O)/C=C/c2ccc3c(c2)OCO3)o1 | i | i | 64 | i
C=CCSc1nnc(-c2c[nH]c3ccccc23)n1CC | nt | i | 61 | nt
O=C(Cn1c2ccccc2c(=O)c2ccccc21)N/N=C/c1cc([N+](=O)[O-])ccc1N1CCCCCC1 | 28 | i | i | i
Cc1cc(-c2c(C)[nH]n(-c3ccc(Cl)cc3)c2=O)n[nH]1 | 82 | i | i | i
CCS(=O)(=O)n1nc(-c2ccccc2)nc1SC | i | i | i | i
O=C(Nc1cc(Cl)cc(Cl)c1)c1cnn2cccnc12 | i | i | i | i
CCOc1ccccc1N(CC(=O)Nc1ccccc1C(=O)NCc1ccco1)S(C)(=O)=O | i | i | i | i
Cc1ccc(Cn2c(=N)c(C(=O)NCc3ccco3)cc3c(=O)n4ccccc4nc32)cc1 | 31 | i | i | i
Cc1ccc(-c2nn(CC(=O)NCc3cc(-c4nn(C)c(=O)c5ccccc45)ccc3C)c(=O)c3ccccc23)cc1 | 25 | i | i | i
Cc1ccc(-c2csc(NC(=O)c3cccc(N4C(=O)CCC4=O)c3)n2)o1 | nt | i | 67 | nt
O=C(CNc1ccccc1)N/N=C/c1cc([N+](=O)[O-])ccc1N1CCCC1 | i | i | i | i
CCn1c(SCC(=O)NCc2ccco2)nnc1-c1c[nH]c2ccccc12 | i | i | i | i
Cc1ccc(Cn2nnc3c(=O)n(CC(=O)NCc4ccc5c(c4)OCO5)cnc32)cc1 | i | i | i | i
Cn1c(CC(=O)Nc2ccc(Cl)c(Cl)c2)nnc1SCC(=O)Nc1nccs1 | i | i | i | i
O=C1NCC2=C1C(c1ccc(Br)cc1)Nc1ccccc1N2 (centres undefined) | i | i | i | i
Cn1c(SCC(=O)c2ccc3c(c2)OCCO3)nnc1C1CC1 | i | i | 61 | i
O=C(c1ccc2ncsc2c1)N1CCN(c2ccc(O)cc2)CC1 | i | i | i | i
COc1ccc(CN(C(=O)c2ccco2)c2ccccc2)cc1 | i | i | i | i
O=C1NC(Cc2c[nH]c3ccccc23)C(=O)N1CCOc1ccccc1 (centres undefined) | i | i | i | i
CCOC(=O)C(C)Sc1nnc(-c2c[nH]c3ccccc23)n1C (centres undefined) | i | i | i | i
Cn1c(CSCc2ccccc2Cl)nnc1SCC(=O)Nc1nccs1 | i | i | 65 | i
SMILES | PTPN22 inh 2 | PLK1 PBD inh | PLK1 inh | PTPN22 act
COc1ccc(-n2c(SC)nnc2-c2c[nH]c3ccccc23)cc1 | nt | i | 55 | nt
COc1ccc(N(CN2C(=O)C3C4C=CC(C4)C3C2=O)C(=O)c2ccco2)cc1 (centres undefined) | i | 52 | i | i
CCCCN1C(=O)c2ccc(C(=O)NC3=NCCS3)cc2C1=O | i | i | i | i
CCCSc1n[nH]c(NC(C)=O)n1 | nt | i | 69 | nt
Cc1ccc(Cn2ccc(NC(=O)CCSc3nc(-c4ccco4)cc(C(F)(F)F)n3)n2)cc1 | i | i | i | i
CCn1c(SC(C)C(=O)OC)nnc1-c1c[nH]c2ccccc12 (centres undefined) | nt | i | 65 | nt
Cc1cc(C)nc(NS(=O)(=O)c2ccc(NC(=S)NC(=O)C(C)C)cc2)n1 | i | i | i | i
O=S(=O)(Nc1nc(-c2sccc2Cl)cs1)c1cc(Cl)ccc1Cl | 26 | i | i | i
CC(NC(=O)Cc1ccc(F)cc1)C(c1cccs1)N1CCN(C)CC1 (centres undefined) | i | i | i | i
O=c1cc(-c2ccccc2F)oc2ccccc12 | i | i | i | i
CC(C)Sc1nnc(-c2c[nH]c3ccccc23)n1C | nt | i | 64 | nt
CC1CCc2c(C(=O)Nc3nccs3)csc2C1 (centres undefined) | 65 | i | i | i
O=C(CN(C(=O)CNC(=O)c1ccco1)c1ccc2c(c1)OCO2)NC1CCCCC1 | 29 | i | i | i
Cc1nnc2sc(-c3ccc(NC(=O)c4ccc(-c5ccc(Cl)cc5Cl)o4)cc3)nn12 | 32 | i | i | i
CCc1nnc(NS(=O)(=O)c2ccc(NC(=S)NC(=O)/C=C/c3ccc(C(C)C)cc3)cc2)s1 | 33 | i | i | i
N#CC(c1cccc(C(F)(F)F)c1)(c1ncc(C(F)(F)F)cc1Cl)N1CCOCC1 (centres undefined) | 40 | i | i | i
CCOc1ccc(N(CC(=O)Nc2ccccc2C(=O)NCc2ccco2)S(C)(=O)=O)cc1 | 41 | i | i | i
O=c1[nH]c(CN2CCN(C/C=C/c3ccccc3)CC2)nc2cc(Cl)ccc12 | i | i | 69 | i
Cc1ccc(CNC(=O)c2ccccc2N)cc1 | 60 | i | i | i
CC(C)C1O/C(=N/C(=O)Nc2ccc(Cl)c(Cl)c2)NC1=O (centres undefined) | i | i | i | i
Cc1nc(N)sc1N=Nc1ccc(F)cc1 | i | i | 59 | i
Cn1cnnc1SCC(=O)c1ccc2c(c1)OCCO2 | i | i | i | i
Cc1csc(SCC(=O)NCc2cccs2)n1 | i | i | i | i
Cc1sc2nc(SCC(=O)NCc3cccs3)[nH]c(=O)c2c1C | i | i | 52 | i
CCOc1ccc(N2C(=O)CS/C2=N/NC(=O)COc2ccc3ccccc3c2)cc1 | i | i | i | i
SMILES | PTPN22 inh 2 | PLK1 PBD inh | PLK1 inh | PTPN22 act
COc1ccc(N=CC2=C(Nc3ccc(OC)cc3)c3c(C)nn(-c4ccccn4)c3CC2)cc1 | i | i | i | i
O=C(CSc1nc2ccccc2c(=O)n1-c1ccc(Cl)cc1)c1ccco1 | i | i | i | i
N#Cc1c(-c2ccco2)cc(-c2cccnc2)nc1N | i | i | 55 | i
CCN(CC)CCNC(=O)Cn1nc(Cc2cccnc2)c2ccccc2c1=O | nt | i | 62 | nt
CC1Cc2ccccc2N1C(=O)C1CCCN(S(=O)(=O)c2cccc3cccnc23)C1 (centres undefined) | nt | i | 55 | nt
COc1ccc(CNC(=O)c2cc3c(=O)n4ccccc4nc3n(Cc3ccco3)c2=N)cc1 | i | i | i | i
Cc1cccc(CNC(=O)c2ccccc2N)c1 | i | i | i | i
CCn1c(SCC(=O)Nc2oc(-c3ccccc3)c(-c3ccccc3)c2C#N)nnc1-c1cc(OC)cc(OC)c1 | i | i | i | i
Cc1ccccc1Cn1ccc(NC(=O)CCSc2nc(-c3ccco3)cc(C(F)(F)F)n2)n1 | 25 | i | i | i
O=C(Nc1cccc(Cl)c1)c1cnn2cccnc12 | i | i | 60 | i
CCC(Cc1ccccc1)NC(=O)CSc1ccsc1[N+](=O)[O-] (centres undefined) | i | i | i | i
Cc1cc(NC(=O)CSc2n[nH]c(CC(C)C)n2)no1 | i | i | i | i
